Assay [1] in a line: qHTS assay for measurement of the activity of small molecule inhibitors on Zika virus induced Caspase-3 activity in human astrocytoma cells (AID 1224859). In outline: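 Human SNB-19 astrocytoma cells in RPMI 1640 with 10% FBS receive compound one hour ahead of Zika virus at 2 FFU/cell. After 6 h infection, caspase-3/7 activity is detected by Caspase-Glo luminescence.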
Assay [2] is described as follows: qHTS assay to identify small molecule inhibitors of chordoma cells - UCH-1 (AID 1259355). Note: nearly all actives have a fitted effect of over 55% in size. The essentials: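 Cells (800/well) were seeded and left overnight at 37 C, 5% CO2, then treated with drugs at 15 concentrations plus a combination mix of auranofin, camptothecin, doxorubicin, rubitecan and topotecan. Viability after 48hr was read by CellTiter-Glo luminescence.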
In general terms: qHTS replaces the single test concentration by a dilution series.

A short description of assay [3]: qHTS assay to identify small molecule inhibitors of chordoma cells - UCH-2 (AID 1259356). Note: series mostly up to about 46 µM.
The nature of assay [4]: P-glycoprotein substrates identified in KB-8-5-11 adenocarcinoma cell line, qHTS therapeutic library screen (AID 1346987). Note: nearly all actives have a fitted effect of over 65% in size. Note: potency is the fitted concentration of half-maximal effect. The essentials: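 KB-8-5-11: colchicine-selected sub-line of KB-3-1 over-expressing P-gp; assay medium lacked colchicine. 72 h drug exposure at 37 degree C, CellTiter-Glo.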
Assay [5] is described as follows: NS1 protein of Zika virus - qHTS assay to identify small molecule inhibitors in human HEK 293 cells (AID 1347053). Note: series mostly up to about 46 µM; nearly all actives have a fitted effect of over 55% in size. The essentials:
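HEK 293; 20 h pre-culture, 37 C/5% CO2; cpd 1 h pre-infection; ZIKV MR766, MOI = 0.5, 24 h, 37 C; TR-FRET NS1 readout (two anti-NS1 Abs); norm. to no-virus vs infected.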

Assay [6] in a line: qHTS of pediatric cancer cell lines to identify multiple opportunities for drug repurposing: Primary screen for TC32 cells (AID 1347089). Note: nearly all actives have a fitted effect of over 60% in size. The essentials:
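A viability screen of TC32 cells was run over 48 h, with primary MIPE doses spanning 0.78 nM–46 µM and NPC doses 0.59 nM–46 µM. ATP luminescence (CellTiter-Glo) served as the read-out.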

A short description of assay [7]: qHTS of pediatric cancer cell lines to identify multiple opportunities for drug repurposing: Primary screen for DAOY cells (AID 1347090). Note: series mostly up to about 46 µM; nearly all actives have a fitted effect of over 55% in size. The essentials: (§1)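 Viability measured as metabolically active cells via CellTiter-Glo luminescence following 48 hours of compound exposure, 11-point dilutions in confirmatory testing. 500-1,000 cells/well plated 5 hours before dosing; controls were DMSO and 2.3 µM bortezomib.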

A short description of assay [8]: qHTS of pediatric cancer cell lines to identify multiple opportunities for drug repurposing: Primary screen for SJ-GBM2 cells (AID 1347091). The essentials: as §1
Assay [9] in a line: qHTS of pediatric cancer cell lines to identify multiple opportunities for drug repurposing: Primary screen for A673 cells (AID 1347092). Note: nearly all actives have a fitted effect of over 45% in size. The essentials:
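Titration-based qHTS on A673 cells: MIPE compounds spanned 11 points (0.78 nM to 46 µM final), NPC compounds 8 points (0.59 nM to 46 µM final). Viability after 48 h was measured by ATP luminescence.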

Assay [10] in a line: qHTS of pediatric cancer cell lines to identify multiple opportunities for drug repurposing: Primary screen for SK-N-MC cells (AID 1347093). Note: series mostly up to about 46 µM. The essentials: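 Metabolically active cells were quantified by ATP-dependent luminescence (CellTiter-Glo, 15 min at room temperature) following 48 h treatment. Cells had been plated at 500-1,000 per well and settled for 5 h beforehand.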

Assay [11] can be described thus: qHTS of pediatric cancer cell lines to identify multiple opportunities for drug repurposing: Primary screen for BT-37 cells (AID 1347094). Note: series mostly up to about 57 µM. In outline: (§2)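 Viability was measured as metabolically active cells after 48 hours of treatment, read by CellTiter-Glo luminescence. Compounds were tested at multiple final concentrations, giving concentration-response curves.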

Assay [12] can be described thus: qHTS of pediatric cancer cell lines to identify multiple opportunities for drug repurposing: Primary screen for NB-EBc1 cells (AID 1347095). The essentials:
as §2

Assay [13] can be described thus: Natriuretic polypeptide receptor (hNpr1) antagonism - Pilot counterscreen GloSensor control cell line (AID 1347045; calls by dose curve; note: series mostly up to about 38 µM). In outline: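 HEK293 cells carrying the GloSensor cGMP sensor (GIP/pGS-40F) were loaded with 2% GloSensor reagent for 2 h, exposed to compounds for 30 min, and then stimulated with 50 uM sodium nitroprusside for 20 min at room temperature.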
For orientation: Counterscreens check selectivity or assay interference.

Assay [14] deals with Atrial natriuretic peptide receptor 1 (Homo sapiens) (UniProt P16066). Put plainly: Natriuretic polypeptide receptor (hNpr1) antagonism - Pilot screen (AID 1347049; calls by dose curve;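 note: agonist-evoked cGMP luminescence read 20 min after hNppA addition; series mostly up to about 58 µM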). In outline: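 HEK293 cells expressing hNpr1 and GloSensor cGMP luciferase, 1500/well, loaded with 2% GloSensor reagent 2 h, compound 30 min at room temperature; luminescence read before and 20 min after 0.1 nM hNppA stimulation.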

The target of assay [15] is Atrial natriuretic peptide receptor 2 (Homo sapiens) (UniProt P20594). Put plainly: Natriuretic polypeptide receptor (hNpr2) antagonism - Pilot subtype selectivity assay (AID 1347050; calls by dose curve). In outline: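 HEK293 cells expressing hNpr2 and a GloSensor cGMP luciferase sensor, 1500/well, preloaded 2 h with 2% GloSensor reagent, compound 30 min, then 1 nM hNppC for 20 min. Antagonism from luminescence after versus baseline pre-read; LOPAC in 1:5 titrations.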

The target of assay [16] is T1, Tyrosine-protein phosphatase non-receptor type substrate 1 (Homo sapiens) + Leukocyte surface antigen CD47 (Homo sapiens) (UniProt P78324+Q08722). Put plainly: CD47-SIRPalpha protein protein interaction - LANCE assay qHTS validation (AID 1347057; active = well fitted curve in the direction sought with a large enough effect in the signal ratio, with a control signal flat, not every such curve was filed as active; the % refers to the signal ratio; note: series mostly up to about 38 µM). In outline:
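First, His-tagged CD47 and Eu-labelled anti-His antibody met the compound for 30 min; next, site-specifically biotinylated SIRPalpha was added for 30 min; finally streptavidin-APC was added before reading the TR-FRET ratio.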
(TR-FRET usually uses a lanthanide donor and a delayed reading to cut background.)

In assay [17] the target is T1, Tyrosine-protein phosphatase non-receptor type substrate 1 (Homo sapiens) + Leukocyte surface antigen CD47 (Homo sapiens). Put plainly: CD47-SIRPalpha protein protein interaction - HTRF assay qHTS validation (AID 1347058; active = well fitted curve in the direction sought with a large enough effect in the signal ratio, not every such curve was filed as active; the % refers to the signal ratio;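 note: recombinant soluble extracellular CD47 with His tag and biotinylated SIRPalpha domains; series mostly up to about 38 µM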). In outline: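 TR-FRET read (Ch1/Ch2 ratio) of soluble extracellular CD47 and Avi-biotinylated SIRPalpha domains in PBS pH 7.4 with 0.05% IGEPAL; 7-point compound titration. Sequential 30 min room-temperature steps; non-biotinylated SIRPalpha as control inhibitor.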

The target is the same in assay [18]. Put plainly: CD47-SIRPalpha protein protein interaction - Alpha assay qHTS validation (AID 1347059).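 Note: bead proximity luminescence from CD47 binding SIRPalpha after compound preincubation with SIRPalpha.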 In outline: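 Biotinylated Avi-tagged SIRPalpha (25 nM) preincubated 30 min with compound, then His-tagged CD47 (12.5 nM) added 30 min; AlphaScreen with Ni-NTA acceptor and streptavidin donor beads. PBS pH 7.4, 0.05% IGEPAL, room temperature; 7-point titrations.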

Assay [19] concerns the target Parathyroid hormone/parathyroid hormone-related peptide receptor (Homo sapiens) (UniProt Q03431). Put plainly: qHTS for PTHR1 Agonists: Optimization Screen against the NCGC LOPAC library (AID 1347079).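 Note: GloSensor cAMP luminescence in HEK-293 GP2 cells expressing human PTHR1 with IBMX.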 The essentials: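 Compounds were tested across a qHTS titration. PTHR1-expressing GP2 cells report cAMP rises via GloSensor luminescence after 1 hr compound exposure at 37C with IBMX present.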

Assay [20] can be described thus: P-glycoprotein substrates identified in KB-3-1 adenocarcinoma cell line, qHTS therapeutic library screen (AID 1346986). Note: nearly all actives have a fitted effect of over 60% in size. The following applies: KB-3-1 parental cells viability, CellTiter-Glo, 72 h. In outline:
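Compounds were tested in dose-response against KB-3-1 and KB-8-5-11 cells at 37 degree C for 72 h, and viability was measured by luminescence. AC50 values came from curve fitting with class-based activity calls.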

Inconclusive results are not listed. Active and inactive are the calls of the source. Unless noted, calls come from the whole dose curve; as a rule, active = well fitted curve in the direction sought with a large enough effect; inconclusive = small, poorly fitted or top-dose-only effect, or another doubt; inactive = no such curve, though single readings can be large; an effect the other way counts as inactive or inconclusive.

T1 sequence (P78324 whole entry, looked up): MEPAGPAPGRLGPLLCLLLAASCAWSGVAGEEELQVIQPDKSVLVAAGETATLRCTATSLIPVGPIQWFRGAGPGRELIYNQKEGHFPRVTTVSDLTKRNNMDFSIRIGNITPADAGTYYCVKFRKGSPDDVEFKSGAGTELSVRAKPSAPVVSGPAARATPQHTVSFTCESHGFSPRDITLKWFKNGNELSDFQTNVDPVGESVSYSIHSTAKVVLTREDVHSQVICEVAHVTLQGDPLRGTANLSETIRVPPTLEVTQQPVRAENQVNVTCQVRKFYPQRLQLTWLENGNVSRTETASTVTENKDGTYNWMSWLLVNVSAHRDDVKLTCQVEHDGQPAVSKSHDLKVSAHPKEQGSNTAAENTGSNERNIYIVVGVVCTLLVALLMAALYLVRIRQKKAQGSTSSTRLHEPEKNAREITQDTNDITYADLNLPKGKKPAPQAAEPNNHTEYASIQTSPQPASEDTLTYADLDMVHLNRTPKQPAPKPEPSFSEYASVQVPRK
T1 sequence (Q08722 whole entry, looked up): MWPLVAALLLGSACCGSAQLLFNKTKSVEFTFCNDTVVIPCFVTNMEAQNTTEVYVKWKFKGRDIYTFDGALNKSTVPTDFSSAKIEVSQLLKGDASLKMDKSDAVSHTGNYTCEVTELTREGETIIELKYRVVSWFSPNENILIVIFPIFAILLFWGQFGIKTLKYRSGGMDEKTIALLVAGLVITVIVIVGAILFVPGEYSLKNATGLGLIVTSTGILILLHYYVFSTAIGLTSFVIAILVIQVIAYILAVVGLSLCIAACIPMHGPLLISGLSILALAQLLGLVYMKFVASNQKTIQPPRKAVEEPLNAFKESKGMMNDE
Sequence of Atrial natriuretic peptide receptor 2 (Homo sapiens) (P20594 whole entry, looked up): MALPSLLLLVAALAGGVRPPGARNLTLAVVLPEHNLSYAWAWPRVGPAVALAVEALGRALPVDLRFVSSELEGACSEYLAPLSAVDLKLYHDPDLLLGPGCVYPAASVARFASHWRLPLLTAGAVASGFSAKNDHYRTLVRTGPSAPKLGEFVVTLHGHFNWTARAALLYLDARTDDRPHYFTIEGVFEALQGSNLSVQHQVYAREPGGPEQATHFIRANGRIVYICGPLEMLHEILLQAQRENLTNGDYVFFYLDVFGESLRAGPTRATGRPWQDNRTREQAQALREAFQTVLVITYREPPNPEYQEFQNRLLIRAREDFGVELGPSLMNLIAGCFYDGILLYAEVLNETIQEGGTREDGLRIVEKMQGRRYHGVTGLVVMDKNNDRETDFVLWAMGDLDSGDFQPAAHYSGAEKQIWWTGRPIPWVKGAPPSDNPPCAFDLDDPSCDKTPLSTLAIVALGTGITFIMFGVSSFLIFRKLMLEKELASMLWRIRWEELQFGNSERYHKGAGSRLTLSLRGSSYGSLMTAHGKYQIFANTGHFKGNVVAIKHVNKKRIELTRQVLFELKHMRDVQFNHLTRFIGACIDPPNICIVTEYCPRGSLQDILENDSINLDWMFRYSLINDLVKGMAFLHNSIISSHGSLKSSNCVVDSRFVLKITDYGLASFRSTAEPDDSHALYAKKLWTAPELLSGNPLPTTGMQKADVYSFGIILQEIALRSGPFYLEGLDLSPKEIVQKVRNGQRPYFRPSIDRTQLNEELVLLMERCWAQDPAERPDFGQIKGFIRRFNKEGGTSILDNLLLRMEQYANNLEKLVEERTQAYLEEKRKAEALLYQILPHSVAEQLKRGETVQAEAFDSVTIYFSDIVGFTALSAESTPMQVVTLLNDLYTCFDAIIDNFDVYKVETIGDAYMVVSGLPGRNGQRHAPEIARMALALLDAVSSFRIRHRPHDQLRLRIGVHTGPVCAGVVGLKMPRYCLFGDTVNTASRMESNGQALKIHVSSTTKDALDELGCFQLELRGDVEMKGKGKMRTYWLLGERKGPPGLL
Sequence of Atrial natriuretic peptide receptor 1 (Homo sapiens) (P16066 whole entry, looked up): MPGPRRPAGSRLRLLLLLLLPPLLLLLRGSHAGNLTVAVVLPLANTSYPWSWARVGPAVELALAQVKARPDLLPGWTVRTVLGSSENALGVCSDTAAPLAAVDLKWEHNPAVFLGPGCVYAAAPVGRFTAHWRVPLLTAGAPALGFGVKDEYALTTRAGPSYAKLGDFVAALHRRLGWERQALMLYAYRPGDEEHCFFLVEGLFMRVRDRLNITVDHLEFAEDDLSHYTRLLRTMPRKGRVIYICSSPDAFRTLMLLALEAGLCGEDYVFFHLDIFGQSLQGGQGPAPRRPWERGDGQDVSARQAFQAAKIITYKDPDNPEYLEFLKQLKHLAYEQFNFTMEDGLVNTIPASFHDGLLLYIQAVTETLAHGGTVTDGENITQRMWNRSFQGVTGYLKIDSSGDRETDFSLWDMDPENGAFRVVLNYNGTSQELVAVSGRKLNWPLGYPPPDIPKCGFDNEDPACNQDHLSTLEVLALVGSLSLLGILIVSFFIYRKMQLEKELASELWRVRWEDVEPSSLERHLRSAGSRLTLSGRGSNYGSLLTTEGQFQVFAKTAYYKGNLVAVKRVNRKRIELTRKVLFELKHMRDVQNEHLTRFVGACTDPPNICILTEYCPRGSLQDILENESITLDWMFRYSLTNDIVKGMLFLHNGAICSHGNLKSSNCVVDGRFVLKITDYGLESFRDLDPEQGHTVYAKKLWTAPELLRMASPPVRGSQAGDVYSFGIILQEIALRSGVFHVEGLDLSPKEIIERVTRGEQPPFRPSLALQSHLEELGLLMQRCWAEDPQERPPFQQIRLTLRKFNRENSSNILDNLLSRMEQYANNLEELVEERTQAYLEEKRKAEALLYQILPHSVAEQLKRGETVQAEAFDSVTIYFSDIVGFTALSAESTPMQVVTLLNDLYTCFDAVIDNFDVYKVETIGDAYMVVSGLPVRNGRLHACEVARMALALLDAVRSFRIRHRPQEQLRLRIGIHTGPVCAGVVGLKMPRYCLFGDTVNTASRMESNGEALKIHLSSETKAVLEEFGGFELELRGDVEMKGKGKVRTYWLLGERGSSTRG
Sequence of Parathyroid hormone/parathyroid hormone-related peptide receptor (Homo sapiens) (Q03431 whole entry, looked up): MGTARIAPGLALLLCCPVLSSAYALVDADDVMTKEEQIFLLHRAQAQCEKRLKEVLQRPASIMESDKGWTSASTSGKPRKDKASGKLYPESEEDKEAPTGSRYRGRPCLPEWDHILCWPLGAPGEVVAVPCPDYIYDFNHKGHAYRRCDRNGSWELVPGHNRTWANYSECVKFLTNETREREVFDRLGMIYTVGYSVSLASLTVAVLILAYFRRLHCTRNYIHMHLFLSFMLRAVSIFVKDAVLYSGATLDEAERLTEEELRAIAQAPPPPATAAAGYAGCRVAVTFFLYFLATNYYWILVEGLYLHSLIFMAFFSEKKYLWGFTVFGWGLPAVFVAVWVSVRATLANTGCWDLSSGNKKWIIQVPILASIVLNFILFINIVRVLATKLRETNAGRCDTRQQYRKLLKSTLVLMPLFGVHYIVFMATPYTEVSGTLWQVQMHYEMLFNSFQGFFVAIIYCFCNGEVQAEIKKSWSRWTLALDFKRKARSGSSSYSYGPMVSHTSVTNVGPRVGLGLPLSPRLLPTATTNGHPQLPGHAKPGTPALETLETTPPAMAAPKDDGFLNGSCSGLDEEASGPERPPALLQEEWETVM

As to `CCOc1ccccc1OCCN[C@H](C)Cc1ccc(OC)c(S(N)(=O)=O)c1`, the compound was called inactive in assay [1]. The Potency entry in assay [2], in assay [3], in assay [4], in assay [5], in assay [6] and in assay [7] was “inactive” each time. The Potency result in [8], in assay [9], in [10], in [11] and in assay [12] was “inactive” in each case.
With `CC(C)(C)NC[C@H](O)COc1nsnc1N1CCOCC1`, the outcome in assay [1], in assay [13], in assay [14], in assay [15], in assay [16] and in assay [17] was inactive. Also, the result in assay [18] and in assay [19] was inactive. Further, the Potency result in [2], in assay [3], in [4], in assay [5], in assay [6] and in assay [7] was “inactive” in each case. Further, the Potency result in assay [8], in [9], in assay [10], in assay [11] and in [12] was “inactive” in each case.
As to `C#C[C@]1(O)CC[C@H]2[C@@H]3CCC4=Cc5oncc5C[C@]4(C)[C@H]3CC[C@@]21C`, in [1], the compound was classed as inactive. For the same compound, the Potency result in [2], in [3], in assay [5], in [6] and in assay [7] was “inactive” in each case. For the same compound, the Potency in [4] was 4.61 µM (active).
On to `FC1(F)C(F)(F)C(F)(F)C2(F)C(F)(F)C(F)(F)C(F)(F)C(F)(F)C2(F)C1(F)F` (stereo not given), for which, in assay [1], the call was inactive. Moreover, the Potency result in [2], in [3], in assay [4], in [5], in assay [6] and in assay [7] was “inactive” throughout. For the same compound, the Potency entry in assay [8], in [9], in assay [10], in [11] and in assay [12] was “inactive” throughout.
Regarding `C=C[C@@]1(C)CC(=O)[C@]2(O)[C@@]3(C)[C@@H](O)CCC(C)(C)[C@@H]3[C@H](O)[C@H](OC(C)=O)[C@@]2(C)O1`, the outcome in assay [1] was inactive. The Potency result in [2], in assay [3], in assay [4], in assay [5], in assay [6] and in assay [7] was “inactive” throughout. The Potency entry in assay [8], in assay [9], in [10], in assay [11] and in assay [12] was “inactive” in each case.
In the case of `Cc1cccc(C)c1NC(=O)c1ccccc1C(=O)O`, the call in assay [1] was inactive. The Potency result in assay [2], in assay [3], in assay [4], in assay [5], in [6] and in assay [7] was “inactive” in each case. Also, the Potency entry in [8], in assay [9], in assay [10], in assay [11] and in [12] was “inactive” each time.
As for `CCCCN=C(N)N=C(N)N`, the call in [1], in assay [20] and in assay [4] was inactive. For the same compound, the Potency entry in assay [2], in assay [3], in assay [5], in assay [6], in assay [7] and in [8] was “inactive” each time. The Potency result in [10] and in assay [12] was “inactive” in each case.
`Cc1ncc(CO)c(C=O)c1O`: the compound was called inactive in assay [1]. Moreover, the Potency result in assay [2], in assay [3], in assay [4], in assay [5], in [6] and in assay [7] was “inactive” throughout. Moreover, the Potency result in assay [8], in [9], in assay [10], in assay [11] and in [12] was “inactive” throughout.
In the case of `CCC(Cc1c(I)cc(I)c(N)c1I)C(=O)O` (stereo not given), in assay [1], the outcome was inactive. Further, the Potency result in [2], in [3], in assay [4], in [5], in [6] and in assay [7] was “inactive” in each case. Further, the Potency result in assay [8], in assay [9], in [10], in assay [11] and in assay [12] was “inactive” in each case.
As for `NC(N)=NCc1cccc(I)c1`, the outcome in assay [1], in assay [13], in assay [14], in assay [15], in assay [16] and in [18] was inactive. For the same compound, the result in assay [19] was inactive. In addition, the Potency entry in assay [2], in assay [3], in [4] and in assay [5] was “inactive” each time.
